Source: PubChem BioAssay (National Center for Advancing Translational Sciences (NCATS))
This is a sample that favours compounds with a hit; in the whole collection about 8% have one here.
Lassa entry – qHTS for Inhibitors of binding or entry into cells for Lassa Virus; AID 720533, 2013; Potency, µM (top dose mostly 49.2 µM), without a hit: top-dose activity change, negative = inhibition, most hits filed as inhibitors; Lassa virus pseudotyped entry inhibition, cell-based qHTS; 18,000 tested, 4.1% active
Marburg entry – qHTS for Inhibitors of binding or entry into cells for Marburg Virus | Marburg virus pseudotype entry/binding inhibition, cell-based | Potency, µM (titrated, usually from 49.2 µM), for the others: at the highest dose activity change, negative = inhibition, actives largely listed as inhibitors | 18,000 tested, 6.5% active
Active calls of the source: *; u = inconclusive; x = no result given; + = active, no number; ! = repeats disagree; [ ] = remark or other dose. The call rests on the fitted dose curve; tested in HEK293 cells. On the % scale 0 is the no-effect control and ±100 the full control effect; potency means the concentration at half of the fitted maximal effect.

SMILES | Lassa entry | Marburg entry
O[C@H]1[C@H]2c3cc4c(cc3CN3CCC(=C[C@@H]1O)[C@H]23)OCO4 | 18% | 1%
c1ccc2nc(N3CCNCC3)ccc2c1 | -10% | 32µM*!
N[C@@]1(C(=O)O)CN[C@@H](C(=O)O)C1 | -4% | 28µM*
CC1CC[C@@]2(OC1)OC1CC3C4CC[C@H]5CC(O)CC[C@@]5(C)C4CC[C@]3(C)C1C2C (some centres not stated) | -8% | -3%
COc1cccc(C=NNc2ncnc3c2cnn3-c2cccc(OC)c2)c1 | -45% | -19%
C#CCN1C(=O)[C@@]2(CC(C)=CC[C@@H](C)O2)c2ccccc21 | -24%[8.59 µM] | 16%[8.59 µM]
COC(=O)N[C@@H](c1cccc(C)c1)[C@]1(C(C)=O)CCCC1=O | 7%[8.59 µM] | 3%[8.59 µM]
Cc1cccc2c(N=Nc3ccc(S(N)(=O)=O)cc3)c(O)[nH]c12 | 58% | -15%
Oc1ccc(Cl)cc1Cc1ccccc1 | 25µM* | -16%[107 µM]
CC(C)=CCC[C@](C)(O[C@@H]1O[C@H](CO)[C@@H](O)[C@H](O)[C@H]1O)[C@H]1CC[C@]2(C)[C@@H]1[C@H](O)C[C@@H]1[C@@]3(C)CC[C@H](O[C@@H]4O[C@H](CO)[C@@H](O)[C@H](O)[C@H]4O[C@@H]4O[C@H](CO)[C@@H](O)[C@H](O)[C@H]4O)C(C)(C)[C@@H]3[C@@H](O)C[C@]12C | -20% | u
CN(C)CCC(c1ccc(Br)cc1)c1ccccn1 (configuration not stated) | -5% | 10µM*
CCN(CC)CCOc1ccc(Cc2ccccc2)cc1 | 7% | 10µM*
NCCc1c[nH]c2ccc(O)cc12 | -11% | -10%
COC(=O)[C@H](Cc1ccccc1)NC(=O)[C@@H](N)CC(=O)O | 3% | 22%
COC(=O)CC1C2(C)CC34OC5(C)O[C@@]6(C7/C(=C(/O)C(C)C)C(=O)OC(c8ccoc8)[C@]7(C)C(OC(C)=O)C(OC(C)=O)[C@]6(O5)[C@@]13C)C(OC(C)=O)[C@]4(O)C2OC(=O)C(C)C (some centres not stated) | -2% | u
CN1C[C@H](CNC(=O)OCc2ccccc2)C[C@H]2c3cccc4c3c(cn4C)C[C@@H]21 | u | 10µM*
CCOC(=O)CCN1C(=O)[C@@H]2[C@H]3[C@H](O)[C@H](O)CC(=NNC(=O)OCc4ccc(OC)cc4)[C@@H]3CC[C@H]2C1=O | u | 12%[8.59 µM]
C=C1C([C@@H](O)C[C@H](C)C2O[C@@]3(CCCCO3)CC[C@H]2C)OC2CC[C@@]3(CC[C@@H](/C=C/[C@@H](C)C4CC(C)=C[C@]5(O4)O[C@H](C[C@@](C)(O)C(=O)O)CCC5O)O3)OC2[C@@H]1O (some centres not stated) | 1.1µM* | u
Oc1cc2c(cc1O)C1c3ccc(O)c(O)c3OCC1(O)C2 (configuration not stated) | u | 4µM*
C[C@]12C[C@@](C)(C=C1C=Cc1ccc(C(F)(F)F)cc1)C(=O)C[C@H]2c1ccc(C(F)(F)F)cc1 | 13%[8.59 µM] | 48%[8.59 µM]
CC1=CC[C@@H](C)O[C@@]2(C1)C(=O)Nc1cccc(Br)c12 | 60%[8.59 µM] | -15%[8.59 µM]
Nc1nc(Cl)nc2c1ncn2[C@@H]1O[C@H](CO)[C@@H](O)[C@H]1O | 32µM*! | u
O=C(Nc1ccc(Br)cc1)c1cccc(S(=O)(=O)Nc2ccc(Br)cc2)c1 | 22µM* | u
O=C(O)c1ccccc1O | -6% | 5%
CN1[C@@H]2CC[C@H]1CC(OC(c1ccccc1)c1ccccc1)C2 (some centres not stated) | 14µM* | 13µM*
SMILES | Lassa entry | Marburg entry
COc1ccc2cc1Oc1ccc(cc1)C[C@H]1c3cc(c(OC)cc3CCN1C)Oc1c(OC)c(OC)cc3c1[C@@H](C2)N(C)CC3 | u | 2.2µM*
CC1C(=O)C(Cc2cn(CCC3OCCO3)nn2)CCS(=O)(=O)N1Cc1ccc(-c2ccc(Cl)nc2)cc1 (configuration not stated) | 14% | 96%
O=C(C1CCCCC1)N1C[C@@H](n2cc(-c3ccc(F)cc3)nn2)[C@@H](O)C[C@@H]1c1ccccc1 | x | -41%
O=C(O[C@@H]1Cc2c(O)cc(O)cc2OC1c1ccc(O)c(O)c1)c1cc(O)c(O)c(O)c1 (some centres not stated) | 6% | 13µM*
COc1ccc(CN2CCOc3c(cc(-c4ccc(OC)nn4)cc3OC)C2)c(O)c1 | -21% | -19%
O=C(NCCCN1CCCCCC1)[C@@H](c1ccccc1)C1CCCCC1 | u | 13µM*
COC(=O)Nc1nc2ccc(S(=O)(=O)c3ccc(NC(=O)Nc4cc(C(F)(F)F)ccc4F)cc3)cc2[nH]1 | -20% | -29%
CCCCN(CC)CCOc1cccc2ccccc12 | u | 10µM*
COC(=O)N1C(C)=Cc2ccccc2C1CC(C)=CC(C)=O (configuration not stated) | -6%[8.59 µM] | -10%[8.59 µM]
CCOC(=O)[C@@]1([C@@H](NC(=O)OC)c2cccc(F)c2)CCCC1=O | 1%[8.59 µM] | -13%[8.59 µM]
CCCCCC(=O)CC[C@@H]1[C@@H](C/C=C\CCCC(=O)O)[C@@H](O)C[C@H]1O | -14% | 4%
COc1c(C(N)=O)cc(-c2ccc(Cl)cc2)cc1-c1ccc(S(N)(=O)=O)cc1 | u | -50%
Oc1ccc2c(c1)[C@@]13CCCCC1[C@@H](C2)N(CC1CCC1)CC3 (some centres not stated) | u | 10µM*
COc1cc(CN2CCOc3ccc(CN4CCC(Oc5cccnc5)CC4)cc3C2)ccc1F | -10% | u
CCO[C@H](c1cc(OC)cc([N+](=O)[O-])c1OC)[C@H](C)[C@@H](OC)[C@H](C)C=CCC(=O)OC | -6%[8.59 µM] | 1%[8.59 µM]
CCCC=CC1C(=O)[C@@H]2O[C@H]2C2(OCC(CC)(CC)CO2)C1CO (some centres not stated) | 0%[8.59 µM] | -11%[8.59 µM]
COc1cc(O)c2c(c1)oc(=O)c1c3cc(O)c(O)cc3oc21 | u | 11µM*
COc1ccc2c(c1OC)C(Cc1ccccc1)N1CCc3cc4c(cc3C1=C2)OCO4 (configuration not stated) | 25µM* | u
Cc1noc(C)c1-c1nc(N2CCNCC2)c2ccccc2n1 | 5% | u
COc1ccccc1CNc1ncncc1-c1ccc(N(C)C)cc1 | -9% | -19%
CC(CCN1CCc2nc(-c3ccccc3)c(-c3ccccc3)cc2C1)=NO[C@H](C)CN1CCCCc2nc(C)c(C)cc21 | 7%[8.59 µM] | 25%[8.59 µM]
C=C[C@H]1C[C@H]2C=C(C)COP(=O)(O2)O1 | 39% | -5%
c1ccc2nc3ccccc3cc2c1 | -27% | u
CCCCCC(=O)N1C[C@H](O)[C@@H](n2cc(C3CC3)nn2)C[C@H]1c1ccc(C)cc1 | x | 10%
COc1ccc(CN2CCNCC2)c(OC)c1OC | 0%[17.8 µM] | 9%[17.8 µM]
SMILES | Lassa entry | Marburg entry
CC(C)C[C@H](NC(=O)[C@@H](O)[C@H](N)Cc1ccccc1)C(=O)O | u | -10%
CCN1C(=NCc2ccco2)N[C@@H](CCc2ccccc2)[C@H](C(=O)OC)[C@H]1C | 43%[8.59 µM] | 33%[8.59 µM]
Cc1ccc(CN2C=CCCS2(=O)=O)cc1 | -9% | 4%
COC(=O)c1c(OCc2ccccn2)cc(=O)n2c1CCN(Cc1ccc3c(c1)CCCN3C)CC2 | -10% | -12%
CCN1C(=S)NC(c2cccc(F)c2)C(C(=O)OC)=C1C (configuration not stated) | 7%[8.59 µM] | 20%[8.59 µM]
CN=C1C=CC(=C(c2ccc(N(C)C)cc2)c2ccc(N(C)C)cc2)C=C1 | 3.5µM* | 2.8µM*
Cc1cccc2c(N3CCCC3)nc(CNS(=O)(=O)c3ccccc3F)nc12 | 5% | u
C[C@@H]1O[C@H](O[C@@H]2CC[C@@]3(C=O)[C@H]4CC[C@@]5(C)[C@@H](C6=CC(=O)OC6)CC[C@@]5(O)[C@@H]4CC[C@]3(O)C2)C[C@H](O)[C@@H]1O | 3.5µM* | 3.5µM*
COc1ccc2c(c1)OCc1c-2oc2cc(OC)ccc12 | 4% | 54%
